Test results published in PubChem BioAssay (NCATS).
Unmarked numbers belong to inactive results. Records with an inconclusive call do not appear. The source made the active and inactive calls. Unless noted, the call rests on the fitted dose curve; in most records, active means well fitted curve in the direction sought with a large enough effect; inconclusive means small, poorly fitted or top-dose-only effect, or another doubt; inactive means no such curve, though single readings can be large; an effect the other way counts as inactive or inconclusive.

Experiments:
[1] = target: Cytochrome P450 1A2 (Homo sapiens) (UniProt P05177); test: p450-cyp1a2 (AID 410; calls by dose curve; further: potency means the concentration at half of the fitted maximal effect)
In short: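 Inhibition was calculated relative to 57 uM furafylline (full inhibition). The reaction used human CYP1A2 at 20nM with Luciferin-ME at its Km, 100uM, driven by an NADPH-regenerating system for 60 min at room temperature.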

[2] = target: Glucocorticoid receptor (Homo sapiens) (UniProt P04150); test: GR-GFP Redistribution (AID 450;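 active means compounds whose dose series gives a full or clear partial fitted curve of increased nuclear translocation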; further: potency means the concentration at half of the fitted maximal effect); conditions: U2OS GR-GFP nuclear translocation, laser cytometry, 2 h
[3] = target: Glucocorticoid receptor (Homo sapiens) (UniProt P04150); test: GR-EFC Redistribution (AID 451; calls by dose curve; further: potency means the concentration at half of the fitted maximal effect); conditions: CHO-K1 GR-EFC translocation, beta-gal luminescence, 2 h
In short: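 Translocation of GR-ED fusion to nuclear EA restores b-gal, read by luminescence after 1 h room-temperature detection. Engineered CHO-K1 biosensor cells, 1,000/well, exposed 2 h at 37 C to titrations up to 46 uM final.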

[4] = target: Cytochrome P450 2C9 (Homo sapiens) (UniProt P11712); test: qHTS Assay for Inhibitors and Substrates of Cytochrome P450 2C9 (AID 883); further: potency means the concentration at half of the fitted maximal effect; nearly all actives have a fitted effect of over 60% in size
In short: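 Turnover of Luciferin-H (100uM, KM) by 10nM human CYP2C9 was measured over 60 min at 37C with NADPH regeneration; inhibitors and some substrates reduce luminescence. Data normalized to sulphaphenazole 57uM.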

[5] = target: Cytochrome P450 3A4 (Homo sapiens) (UniProt P08684); test: qHTS Assay for Inhibitors and Substrates of Cytochrome P450 3A4 (AID 884); further: potency means the concentration at half of the fitted maximal effect; nearly all actives have a fitted effect of over 50% in size
In short: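 20 nM human CYP3A4 with 25 uM Luciferin-PPXE (at KM) in 200 mM KPO4, preincubated 10 min with compound; NADPH regeneration started a 60 min RT reaction. Luciferin detected by luminescence, normalized to 57 uM ketoconazole as full inhibition.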

[6] = target: Cytochrome P450 3A4 (Homo sapiens) (UniProt P08684); test: qHTS Assay for Activators of Cytochrome P450 3A4 (AID 885); further: nearly all actives have a fitted effect of over 65% in size
In short: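 20nM CYP3A4 + 25uM Luciferin-PPXE (=KM), 200mM KPO4; cpd 10 min RT; NADPH regen, 60 min RT; stop w/ detection buffer, 20 min; luminescence. Normalized to 57 uM ketoconazole.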

[7] = target: Cytochrome P450 2D6 (Homo sapiens) (UniProt P10635); test: qHTS Assay for Inhibitors and Substrates of Cytochrome P450 2D6 (AID 891);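 further: luciferin methyl ether substrate demethylated by CYP2D6 with NADPH regeneration; nearly all actives have a fitted effect of over 60% in size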
In short: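 Human CYP2D6 (5 nM) with 30 uM Luciferin-ME EGE (at Km) in 100 mM KPO4, compound preincubated 10 min, then NADPH regeneration system for 60 min at room temperature. Luciferin read by luminescence; normalized to 1.43 uM quinidine.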

[8] = target: DNA dC->dU-editing enzyme APOBEC-3G (Homo sapiens) (UniProt Q9HC16); test: qHTS for inhibitors of Vif-A3G interactions: Validation (AID 588379)
In short: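 HeLa cells stably expressing Vif and A3G-eYFP, 700 cells/well, incubated overnight at 37 deg C, then exposed to compound overnight at 37 deg C. Inhibition of Vif-mediated degradation read as increased yellow fluorescence (Ex 488/Em 500-530) by laser-scanning cytometry.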

[9] = OV-KATE Cancer Cell Toxicity qHTS against the NCATS CANVASS Library (AID 1347345); further: potency means the concentration at half of the fitted maximal effect
In short: (§1)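 Toxicity is measured over 72 h of compound exposure at 37 degrees C under 5% CO2. Each well holds 1000 cells, pre-incubated for 4 hours before dosing across an 11-point range. CellTiter-Glo luminescence gives viability.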

[10] = HPAF-II Cancer Cell Toxicity qHTS against the NCATS CANVASS Library (AID 1347346); further: potency means the concentration at half of the fitted maximal effect; nearly all actives have a fitted effect of over 55% in size
In short: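 Cytotoxicity in HPAF-II pancreatic cancer cells: 72 h treatment across 11 concentrations, ATP-based CellTiter-Glo luminescence endpoint.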

[11] = OV-SAHO Cancer Cell Toxicity qHTS against the NCATS CANVASS Library (AID 1347348); further: potency means the concentration at half of the fitted maximal effect; nearly all actives have a fitted effect of over 55% in size
In short: as §1

[12] = Panc-1005 Cancer Cell Toxicity qHTS against the NCATS CANVASS Library (AID 1347349); further: potency means the concentration at half of the fitted maximal effect; nearly all actives have a fitted effect of over 60% in size
In short: as §1

[13] = SW1088 Cancer Cell Toxicity qHTS against the NCATS CANVASS Library (AID 1347350); further: series mostly up to about 38 µM; nearly all actives have a fitted effect of over 75% in size
In short: as §1

[14] = U-118MG Cancer Cell Toxicity qHTS against the NCATS CANVASS Library (AID 1347351); further: potency means the concentration at half of the fitted maximal effect
In short: as §1

[15] = A2780 Cisplatin Sensitive Ovarian Cancer Cell Toxicity qHTS against the NCATS CANVASS Library (AID 1347353); further: potency means the concentration at half of the fitted maximal effect; nearly all actives have a fitted effect of over 60% in size
In short: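 Seventy-two-hour exposure of cisplatin-sensitive A2780 ovarian cells to an 11-concentration qHTS series; cytotoxicity is inferred from loss of ATPLite luminescence. Bortezomib titration served as positive control.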

[16] = HEK-293 Cancer Cell Toxicity qHTS against the NCATS CANVASS Library (AID 1347355); further: potency means the concentration at half of the fitted maximal effect; nearly all actives have a fitted effect of over 65% in size
In short: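 qHTS cytotoxicity: compounds tested in 11 concentrations on 1000 seeded cells per well over 72 h; bortezomib served as control; signal from CellTiter-Glo luminescence.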

[17] = HPAF-II 24hr Apoptosis Induction qHTS against the NCATS CANVASS Library (AID 1347356)
In short: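 Apoptosis induction in HPAF-II pancreatic cancer cells is measured as caspase-3/7 luminescence after a 24-hour exposure to compounds.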

[18] = HPAF-II 12hr Apoptosis Induction qHTS against the NCATS CANVASS Library (AID 1347358)
In short: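 Apoptosis in HPAF-II pancreatic cancer cells is scored as caspase 3/7 luminescence following a 12-hour exposure to an 11-point compound series.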

[19] = HEK293 24hr Apoptosis Induction qHTS against the NCATS CANVASS Library (AID 1347359)
In short: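 Caspase-3/7 activation measured as luminescence from the DEVD-based Caspase-Glo reagent, 15 min at room temperature, following 24-hour compound treatment of HEK293 cells.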

[20] = HPAF-II 18hr Apoptosis Induction qHTS against the NCATS CANVASS Library (AID 1347360)
In short: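 Apoptosis was scored as caspase-3/7 activity in HPAF-II pancreatic cancer cells treated 18 hours with an 11-point concentration series.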

[21] = tested on: NAD(P)H diaphorase (Clostridium kluyveri); test: Diaphorse counterscreen qHTS: Assay Interference Panel against the NCATS CANVASS Library (AID 1347362)
In short: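 Counterscreen for coupling-enzyme interference: resorufin fluorescence from resazurin/NADH turnover, read after 5 min at room temperature. Compounds were tested over an 11-point series after 15 min dark preincubation with diaphorase in PBS-Tween.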

[22] = target: Luciferin 4-monooxygenase (Photinus pyralis) (UniProt P08659); test: Firefly luciferase counterscreen qHTS: Assay Interference Panel against the NCATS CANVASS Library (AID 1347363); further: series mostly up to about 57 µM
In short: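 Luminescence inhibition readout: compounds (11-point qHTS) sat 15 min at room temperature with substrate mix (0.013 mM luciferin and ATP), then firefly luciferase was added and signal read 5 min later.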

[23] = SDT Cancer Cell Toxicity qHTS against the NCATS CANVASS Library (AID 1347365)
In short: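 Dispense 500 SDT cells per well; pin-transfer compounds; incubate 72 hr at 37C, 5% CO2, 95% RH; add CellTiterGlo and read luminescence.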

[24] = G06 Cancer Cell Toxicity qHTS against the NCATS CANVASS Library (AID 1347368)
In short: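 Cytotoxicity toward canine glioma G06 cells is scored from cellular ATP via luminescence after 72 hr compound exposure at 500 cells/well.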

[25] = MCF7 Cancer Cell Toxicity qHTS against the NCATS CANVASS Library (AID 1347369); further: potency means the concentration at half of the fitted maximal effect
In short: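 Cytotoxicity is measured by ATP content: MCF7 cells at 500 per well receive an 11-point compound series and, after 72 hr at 37C, are lysed with CellTiterGlo for luminescence.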

[26] = qHTS for ATAD5 Antagonist screened against the NCATS CANVASS Library (AID 1347370); further: potency means the concentration at half of the fitted maximal effect; nearly all actives have a fitted effect of over 65% in size
In short: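 HEK293T cells with a stably integrated ATAD5-controlled luciferase reporter were exposed to compounds (11-pt) alongside 10 uM 5-fluorouridine as ATAD5 stabilizer for 16hr at 37C. Viability was read by CellTiter-Fluor fluorescence, then ATAD5 by luminescence.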

[27] = J3T Cancer Cell Toxicity qHTS against the NCATS CANVASS Library (AID 1347371); further: potency means the concentration at half of the fitted maximal effect
In short: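 Viability of the J3T glioma line from dog is scored by ATP luminescence after a 72 hr incubation with natural products.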

[28] = target: Nuclear receptor subfamily 1 group I member 3 (Homo sapiens) (UniProt Q14994); test: qHTS for Constitutive Androstane Receptor (CAR) Agonist screened against the NCATS CANVASS Library (AID 1347373);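 further: every well also contained 1.5 µM PK11195 alongside the test compound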
In short: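 CAR agonism is scored as CYP2B6-promoter luciferase induction in a double-stable transfected HepG2 line, where 1.5uM PK11195 is included in each well. Compounds were tested over a 24hr exposure.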

[29] = qHTS for Hypoxia signaling pathway (HIF-1) antagonists against the NCATS CANVASS Library (AID 1347374)
In short: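 HRE-bla ME-180 cells (2,000/well, 0.5% dialyzed FBS) were pre-incubated 5 h, then given an 11-point compound series plus CoCl2 (60 uM solution as added) for 17 h at 37C. CCF4 β-lactamase read (ex 405, em 460/530 nm) after 2 h at RT.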

[30] = 10-beta competent E. coli microbial cell viability qHTS against the NCATS CANVASS Library (AID 1347376); further: series mostly up to about 46 µM
In short: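 Cytotoxicity toward competent E. coli is scored from cellular ATP content via BacTiter-Glo luminescence following overnight compound exposure at 37C, 5% CO2.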

[31] = qHTS for H2AX Agonists against the NCATS CANVASS Library (AID 1347378)
In short: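 Following overnight seeding, CHO-K1 cells are incubated with a concentration series of compound for 3 hr at 37C (final DMSO 0.76%). Cells are then lysed, detection antibodies added, and emission ratio 665/620 nm recorded after 24 hr at room temperature.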

[32] = qHTS for Inflammasome Signaling Inhibitors: IL-1-beta AlphaLISA screen against the NCATS CANVASS Library (AID 1347379)
In short: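 Human THP-1 cells were pretreated 1 hr at 37 °C with compounds (up to 57.5 uM final), then stimulated with LPS (250 ng/mL final) and ATP (1.25 mM final). Secreted IL-1B was read by AlphaLISA after 16 hr.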

[33] = Inflammasome Signaling qHTS Counterscreen: IL-1-beta AlphaLISA counterscreen against the NCATS CANVASS Library (AID 1347381);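 further: cell-free check with purified IL-1β in medium and no THP-1 cells; series mostly up to about 57 µM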
In short: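 To flag interference with the AlphaLISA read-out, a known amount of purified IL-1-beta (4 pg) replaced cell supernatant. Detection used anti-IL-1-beta acceptor beads, biotinylated antibody and streptavidin donor beads at room temperature.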

[34] = qHTS for Activators of p53 Stress Response Pathway screened against the NCATS CANVASS Library (AID 1347388)
In short: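 Beta-lactamase reporter driven by p53 response elements in HCT-116 cells, read as the 460 nm/530 nm emission ratio after CCF4 loading, following 16 h of exposure to an 11-point series. Cell viability was measured in the same wells by CellTiter-Glo luminescence.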

[35] = Secretion counterscreen for inhibitors of the SERCaMP assay screened against the NCATS CANVASS Library (AID 1347390)
In short: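 Counterscreen identifying compounds that disrupt secretion, using SH-SY5Y cells with a constitutively secreted Gaussia luciferase reporter. A 20 h compound exposure (top 77 uM) precedes luminescent detection with coelenterazine.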

[36] = qHTS for inhibitors of ER calcium dysfunction: SERCaMP assay screened against the NCATS CANVASS Library (AID 1347393); further: potency means the concentration at half of the fitted maximal effect; nearly all actives have a fitted effect of over 40% in size
In short: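 Thapsigargin-induced ER calcium depletion drives GLuc-SERCaMP secretion from SH-SY5Y cells; compounds given 16 h beforehand were scored by lowered coelenterazine luminescence after 4 h challenge.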

[37] = qHTS for inhibitors of Wild type Zika virus screened against the NCATS CANVASS Library (AID 1347396);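 further: ATP luminescence of surviving cells so rescue from viral cell killing; series mostly up to about 46 µM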
In short: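 Vero 766 cells, 1000/well, o/n attach; cpds pin-transferred (11-pt qHTS); WT Zika added; 72 h, 37C, 5% CO2; CellTiter Glo lumi. Uninfected + vehicle = 100% inhibition.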

[38] = Viability qHTS for inhibitors of the SERCaMP assay screened against the NCATS CANVASS Library (AID 1347400); further: potency means the concentration at half of the fitted maximal effect; nearly all actives have a fitted effect of over 70% in size
In short: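 Cytotoxicity counter-screen: ATP content (CellTiter-Glo luminescence) of SH-SY5Y-GLuc SERCaMP MJH297 cells after 48 h at 37C with compounds in an 11-point qHTS series.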

Chain of Glucocorticoid receptor (Homo sapiens) (P04150 whole entry, looked up, the tested form may be a part): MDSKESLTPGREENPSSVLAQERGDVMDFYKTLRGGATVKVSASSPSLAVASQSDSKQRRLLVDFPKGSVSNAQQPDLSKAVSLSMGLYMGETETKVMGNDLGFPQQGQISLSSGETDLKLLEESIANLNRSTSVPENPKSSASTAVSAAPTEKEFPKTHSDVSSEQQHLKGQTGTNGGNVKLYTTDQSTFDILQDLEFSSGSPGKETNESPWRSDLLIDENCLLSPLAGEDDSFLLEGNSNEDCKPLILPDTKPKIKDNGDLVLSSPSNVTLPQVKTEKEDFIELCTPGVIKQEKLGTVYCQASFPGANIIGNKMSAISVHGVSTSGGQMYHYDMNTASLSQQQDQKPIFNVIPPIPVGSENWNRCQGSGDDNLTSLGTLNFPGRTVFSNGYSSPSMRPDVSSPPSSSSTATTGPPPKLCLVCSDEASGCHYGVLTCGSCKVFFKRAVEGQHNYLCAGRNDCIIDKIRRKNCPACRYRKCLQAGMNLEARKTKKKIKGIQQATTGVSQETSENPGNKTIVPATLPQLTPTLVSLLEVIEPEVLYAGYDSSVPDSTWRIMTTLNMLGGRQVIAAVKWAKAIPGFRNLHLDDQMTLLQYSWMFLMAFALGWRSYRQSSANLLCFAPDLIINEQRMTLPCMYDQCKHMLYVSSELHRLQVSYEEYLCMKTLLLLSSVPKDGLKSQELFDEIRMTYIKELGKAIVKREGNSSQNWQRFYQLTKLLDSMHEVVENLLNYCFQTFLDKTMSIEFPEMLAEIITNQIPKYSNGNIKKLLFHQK
Chain of Cytochrome P450 3A4 (Homo sapiens) (P08684 whole entry, looked up): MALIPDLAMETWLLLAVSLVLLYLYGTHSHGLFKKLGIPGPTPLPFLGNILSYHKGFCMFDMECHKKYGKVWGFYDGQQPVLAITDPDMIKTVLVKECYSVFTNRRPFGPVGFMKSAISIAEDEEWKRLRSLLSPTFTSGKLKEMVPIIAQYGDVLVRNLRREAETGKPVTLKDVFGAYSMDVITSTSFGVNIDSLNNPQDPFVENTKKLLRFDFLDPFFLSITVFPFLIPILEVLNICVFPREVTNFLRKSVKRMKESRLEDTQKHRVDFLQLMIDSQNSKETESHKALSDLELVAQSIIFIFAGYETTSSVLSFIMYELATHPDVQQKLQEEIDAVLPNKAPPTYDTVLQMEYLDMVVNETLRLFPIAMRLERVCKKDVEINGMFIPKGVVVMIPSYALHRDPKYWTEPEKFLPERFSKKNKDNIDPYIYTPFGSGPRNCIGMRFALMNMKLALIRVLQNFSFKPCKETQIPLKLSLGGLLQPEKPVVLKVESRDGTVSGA
Chain of DNA dC->dU-editing enzyme APOBEC-3G (Homo sapiens) (Q9HC16 whole entry, looked up): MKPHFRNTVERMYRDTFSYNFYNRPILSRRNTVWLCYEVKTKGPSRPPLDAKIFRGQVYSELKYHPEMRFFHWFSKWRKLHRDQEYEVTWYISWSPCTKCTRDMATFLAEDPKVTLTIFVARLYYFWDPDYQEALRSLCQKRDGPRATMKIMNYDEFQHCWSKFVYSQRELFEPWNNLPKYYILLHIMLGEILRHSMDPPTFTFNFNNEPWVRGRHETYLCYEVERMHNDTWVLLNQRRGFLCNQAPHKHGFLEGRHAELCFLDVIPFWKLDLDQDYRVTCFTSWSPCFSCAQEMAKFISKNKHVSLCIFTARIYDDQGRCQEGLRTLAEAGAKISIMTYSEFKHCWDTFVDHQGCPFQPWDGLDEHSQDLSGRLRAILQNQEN
Chain of Cytochrome P450 2D6 (Homo sapiens) (P10635 whole entry, looked up): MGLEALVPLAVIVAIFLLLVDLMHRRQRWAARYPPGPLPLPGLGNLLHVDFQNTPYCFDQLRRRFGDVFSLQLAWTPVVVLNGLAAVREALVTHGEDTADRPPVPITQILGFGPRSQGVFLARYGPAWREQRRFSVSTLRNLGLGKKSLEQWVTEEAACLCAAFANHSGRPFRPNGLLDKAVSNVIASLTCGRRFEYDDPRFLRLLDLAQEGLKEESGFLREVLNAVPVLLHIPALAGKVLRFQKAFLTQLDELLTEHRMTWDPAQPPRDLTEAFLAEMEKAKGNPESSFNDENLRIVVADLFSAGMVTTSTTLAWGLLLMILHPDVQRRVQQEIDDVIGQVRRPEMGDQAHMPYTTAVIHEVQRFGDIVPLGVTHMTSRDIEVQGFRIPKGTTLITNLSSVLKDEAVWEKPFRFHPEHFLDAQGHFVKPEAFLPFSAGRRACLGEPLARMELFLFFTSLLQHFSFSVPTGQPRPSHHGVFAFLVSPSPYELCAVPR
Chain of Luciferin 4-monooxygenase (Photinus pyralis) (P08659 whole entry, looked up): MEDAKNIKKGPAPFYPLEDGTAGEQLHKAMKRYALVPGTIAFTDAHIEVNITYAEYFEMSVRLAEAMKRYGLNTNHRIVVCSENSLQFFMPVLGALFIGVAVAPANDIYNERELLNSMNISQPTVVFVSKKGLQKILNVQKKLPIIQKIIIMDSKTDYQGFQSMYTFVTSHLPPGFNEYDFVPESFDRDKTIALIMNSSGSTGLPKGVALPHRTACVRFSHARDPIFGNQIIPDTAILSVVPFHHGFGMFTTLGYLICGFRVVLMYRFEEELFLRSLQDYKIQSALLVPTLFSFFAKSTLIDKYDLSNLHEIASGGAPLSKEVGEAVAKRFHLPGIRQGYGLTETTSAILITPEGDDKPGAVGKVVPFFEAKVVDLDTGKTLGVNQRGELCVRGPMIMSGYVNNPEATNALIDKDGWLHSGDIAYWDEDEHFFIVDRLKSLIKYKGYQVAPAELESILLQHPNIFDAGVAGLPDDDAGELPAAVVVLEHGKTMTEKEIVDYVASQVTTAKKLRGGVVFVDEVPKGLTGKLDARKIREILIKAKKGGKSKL
Chain of Nuclear receptor subfamily 1 group I member 3 (Homo sapiens) (Q14994 whole entry, looked up): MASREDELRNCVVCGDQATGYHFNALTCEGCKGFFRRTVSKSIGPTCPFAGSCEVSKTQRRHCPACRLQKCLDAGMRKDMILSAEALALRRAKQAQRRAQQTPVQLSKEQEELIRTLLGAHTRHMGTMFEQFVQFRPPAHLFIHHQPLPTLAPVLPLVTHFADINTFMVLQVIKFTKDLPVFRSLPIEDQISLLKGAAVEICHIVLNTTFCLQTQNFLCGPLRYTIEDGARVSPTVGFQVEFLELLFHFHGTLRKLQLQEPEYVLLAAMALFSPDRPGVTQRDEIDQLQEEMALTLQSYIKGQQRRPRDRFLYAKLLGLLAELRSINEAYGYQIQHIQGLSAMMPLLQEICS
Chain of Cytochrome P450 1A2 (Homo sapiens) (P05177 whole entry, looked up): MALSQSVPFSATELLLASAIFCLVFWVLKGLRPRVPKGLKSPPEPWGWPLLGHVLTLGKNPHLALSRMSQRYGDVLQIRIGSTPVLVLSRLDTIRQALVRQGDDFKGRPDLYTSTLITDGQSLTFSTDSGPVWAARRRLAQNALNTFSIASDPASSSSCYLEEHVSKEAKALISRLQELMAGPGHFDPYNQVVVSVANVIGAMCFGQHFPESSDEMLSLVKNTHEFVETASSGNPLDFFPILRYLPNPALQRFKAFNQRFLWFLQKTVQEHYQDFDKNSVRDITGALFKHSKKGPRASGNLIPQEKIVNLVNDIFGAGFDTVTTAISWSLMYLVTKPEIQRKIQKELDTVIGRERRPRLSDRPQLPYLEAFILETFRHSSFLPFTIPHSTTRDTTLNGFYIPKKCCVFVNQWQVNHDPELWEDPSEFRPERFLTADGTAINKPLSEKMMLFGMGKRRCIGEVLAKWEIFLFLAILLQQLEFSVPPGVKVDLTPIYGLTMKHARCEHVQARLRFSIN
Chain of Cytochrome P450 2C9 (Homo sapiens) (P11712 whole entry, looked up): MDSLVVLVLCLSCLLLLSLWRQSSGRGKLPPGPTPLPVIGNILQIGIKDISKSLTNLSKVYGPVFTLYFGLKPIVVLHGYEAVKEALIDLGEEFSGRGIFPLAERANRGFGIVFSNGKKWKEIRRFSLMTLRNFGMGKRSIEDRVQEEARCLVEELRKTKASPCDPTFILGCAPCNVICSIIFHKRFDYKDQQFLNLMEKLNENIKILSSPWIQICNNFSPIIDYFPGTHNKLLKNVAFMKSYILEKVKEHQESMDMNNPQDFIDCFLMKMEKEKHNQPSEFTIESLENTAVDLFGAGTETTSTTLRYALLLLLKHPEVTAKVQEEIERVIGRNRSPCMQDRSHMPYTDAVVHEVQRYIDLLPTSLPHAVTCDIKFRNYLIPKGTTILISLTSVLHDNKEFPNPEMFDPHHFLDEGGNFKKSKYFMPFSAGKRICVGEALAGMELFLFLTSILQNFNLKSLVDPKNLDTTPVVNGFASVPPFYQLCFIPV

COc1cccc(NC(=O)/C=C\c2ccc(Cl)cc2)c1
Potency [1]: 1 µM (active)
Potency [2]: > 46 µM
Potency [3]: > 46 µM
Potency [4]: 10 µM (active)
Potency [5]: 12.6 µM (active)
Potency [6]: inactive
Potency [7]: inactive
Potency [8]: inactive

C=C1C(=O)O[C@H]2C[C@H](C)[C@@H]3CC(=O)C(C)=C3[C@H](O)[C@H]12
Potency [9]: 13.3 µM (active)
Potency [10]: 13.3 µM (active)
Potency [11]: 14.9 µM (active)
Potency [12]: 18.8 µM (active)
Potency [13]: inactive
Potency [14]: 18.8 µM (active)
Potency [15]: 2.96 µM (active)
Potency [16]: 7.43 µM (active)
outcome [17]: inactive
Potency [18]: inactive
Potency [19]: inactive
Potency [20]: inactive
Potency [21]: inactive
Potency [22]: inactive
Potency [23]: 16.6 µM (active)
Potency [24]: 7.43 µM (active)
Potency [25]: 18.6 µM (active)
Potency [26]: 13.2 µM (active)
Potency [27]: 23.5 µM (active)
outcome [28]: inactive
Potency [29]: 7.47 µM (active)
outcome [30]: inactive
Potency [31]: 17.2 µM (active)
Potency [32]: 10.9 µM (active)
outcome [33]: inactive
Potency [34]: inactive
Potency [35]: 34.3 µM (active)
Potency [36]: 1.72 µM (active)
Potency [37]: inactive
Potency [38]: 21.4 µM (active)
